Screening data from PubChem.
hDAT+cocaine: modulates human dopamine transporter uptake under cocaine. Q01959. 1.3% of 110,000 active. LLC-PK1 hDAT cells, [14C]-dopamine uptake with cocaine IC80; actives deviate in either direction. B-score at 10 µM;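 active means Z score or B-score, a plate-position-corrected score, falls beyond the plate's 99.7% confidence bounds, in either direction; inactive means both scores lie inside the 99.7% bounds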;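 further: scored against the spread of the other compound wells on the same plate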
Target sequence (Q01959 whole entry, looked up): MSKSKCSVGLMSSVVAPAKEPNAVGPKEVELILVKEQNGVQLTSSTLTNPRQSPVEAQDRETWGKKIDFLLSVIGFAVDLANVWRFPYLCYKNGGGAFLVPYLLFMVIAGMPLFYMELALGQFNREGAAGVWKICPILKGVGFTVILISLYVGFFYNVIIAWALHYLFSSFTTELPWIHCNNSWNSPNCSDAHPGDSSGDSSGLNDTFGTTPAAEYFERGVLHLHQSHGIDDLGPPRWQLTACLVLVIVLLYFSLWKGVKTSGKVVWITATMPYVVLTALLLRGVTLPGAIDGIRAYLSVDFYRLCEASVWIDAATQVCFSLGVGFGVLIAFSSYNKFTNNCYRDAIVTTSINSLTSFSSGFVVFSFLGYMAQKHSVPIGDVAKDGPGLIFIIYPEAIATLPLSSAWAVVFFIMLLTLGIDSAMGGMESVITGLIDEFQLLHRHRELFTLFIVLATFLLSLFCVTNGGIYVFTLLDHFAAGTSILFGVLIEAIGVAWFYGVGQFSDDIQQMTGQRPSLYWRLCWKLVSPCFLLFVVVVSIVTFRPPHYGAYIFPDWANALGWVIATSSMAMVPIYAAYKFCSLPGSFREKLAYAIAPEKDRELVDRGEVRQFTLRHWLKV
EphB4 ephrin blk: antagonists of human EphB4-ephrin-B2 interaction; P54760; inhibition, % at 7 µM; 0.15% of 97,000 active; AID 720; EphB4 LBD / TNYL-RAW-Alexa532 peptide, fluorescence polarization;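 active means inhibition above the screen-wide mean inhibition plus 3 SD, cut at about 15% in these data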;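 further: 0% = DMSO wells and 100% = excess unlabeled TNYL-RAW peptide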
D1 allo mod: allosterically modulates the human D1 dopamine receptor; 5.9% of 58,000 active; HEK293 D1, CRE-luciferase, dopamine EC30 potentiation; actives deviate in either direction; B-score at 10 µM; AID 641;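 active means luminescence count or its row- and column-corrected plate score outside the 99.7% band of the plate's sample wells, on either side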
Starred values were filed as active, the others as inactive; x = no result given. The entries come from a sample that favours hits as a whole.

SMILES | hDAT+cocaine | EphB4 ephrin blk | D1 allo mod
CC(=O)c1c(C)oc(C)c1CSCc1ccc(C(=O)O)o1 | x | -2 | -8.1*
CCN1C=CC(=C2C(=O)c3ccccc3C2=O)C=C1 | 0.5 | 6 | -8.8*
CCOC(=O)C(C#N)(Cc1cc(OC)cc(OC)c1)Cc1cc(OC)cc(OC)c1 | 0.64 | x | x
CCCCN(CCCC)c1cc(C)nc(-c2ccccc2O)n1 | 0.3 | -6 | x
COc1ccc(/C=N\n2nnc3ccccc32)cc1 | -1.7 | x | -3.9*
CCC(=O)Nc1cccc(C(=O)c2ccccc2)c1 | 0.41 | 2 | -0.12
Cn1nc(-c2ccc(C(=O)Nc3cccc(Cl)c3)cc2)c2ccccc2c1=O | -1* | -27 | x
CC1CCCCN1CCNC(=O)CN1C(=O)COc2ccccc21 (centres undefined) | 0.29 | 5 | -3.5*
COc1ccccc1-n1cnnc1SCC(=O)Nc1nc(C)c(Cl)cc1Cl | 0.54 | 4 | x
Cc1nc2cc(N3CCN(C)CC3)c(NC(=O)Cc3ccccc3)cc2c(=O)n1Cc1ccccc1 | 0.28 | -1 | -2.4*
CC1=CCC2C(=O)N(c3ccc(C(=O)N4CCCCCC4)cc3)C(=O)C2C1 (centres undefined) | 2.1 | 5 | x
Cc1ccc(S(=O)(=O)N2CCC(=O)N(C(COCc3cccc(C(F)(F)F)c3)C(C)C)CC2)cc1 (centres undefined) | -0.46 | x | x
CCN1CC2=C(OC(N)=C(C#N)C2c2cccs2)/C(=C/c2cccs2)C1 (centres undefined) | 0.21 | 0 | -2.7*
CCOC(=O)C1CCCN(c2nc3ccccc3nc2C(C#N)C(=O)OCCOC)C1 (centres undefined) | 1.3 | x | 2
C=CCSc1nnc(-c2cc3c(C(F)(F)F)nn(C)c3s2)n1C | -8.8* | 0 | x
CCCNC(=O)NC(=O)CSc1ccc2c(c1)OCCO2 | -0.29 | -2 | x
CC(C)CCNC(=O)c1onc(CSc2ccccn2)c1C(=O)NCCC(C)C | 0.15 | x | x
O=C(Nc1ccc(-c2nc3ccccc3o2)cc1)C1CCCO1 (centres undefined) | -0.43 | 2 | -5.2*
COc1c(C)cc(Br)cc1C(=O)Nc1ccc(N2CCN(S(C)(=O)=O)CC2)cc1 | -0.61 | 3 | x
Nc1cc2c(cc1C(=O)c1ccccc1)OCCO2 | -0.48 | -3 | x
CCOC(=O)c1cnn(-c2sc(C(=O)OCC)c(C)c2C(=O)OCC)c1N | -2.5* | -7 | -2.4
Cc1cc(Br)ccc1NCc1ccccn1 | 0.52 | -6 | x
CC(C)Cn1c(SCC(=O)c2ccc(Cl)s2)nnc1-c1ccco1 | 0.83 | -13 | 0.17
COc1cc(NC(=O)c2ccnnc2)cc(C(=O)Nc2cccc(C(F)(F)F)c2)c1 | 3.3* | x | x
C=CC[C@]12C=C(OC)C(=O)C=C1O[C@@H](c1ccc3c(c1)OCO3)[C@H]2C | -0.17 | x | x
SMILES | hDAT+cocaine | EphB4 ephrin blk | D1 allo mod
Cc1ccc(-c2ccc(C(=O)O)[nH]2)cc1 | -0.35 | 16* | 1.2
Cc1cc(C)n(-c2nc(SCCN(C)C)c3c4c(sc3n2)CCCC4)n1 | 3* | 1 | x
Cc1cc(C)c2c(n1)nn1c(N3CCN(c4ccccn4)CC3)cc(C)nc21 | x | x | -0.81
COc1cc(C(=O)OCn2nnc3ccccc3c2=O)cc(OC)c1OC | 1.8 | 0 | 1
COc1ccc(C(=O)N=c2nc3ccccn3s2)cc1 | 0.2 | x | -4.8*
CCCCOCCCn1c(-c2ccco2)nc2nc3ccccc3nc21 | 3.5* | 3 | -0.096
CCOc1cc(C)c(S(=O)(=O)Nc2ccc(Cl)cn2)cc1C | -0.071 | 10 | 0.26
CCn1c(SCC(=O)Nc2ccc3c(c2)OCO3)nc2c1c(=O)n(C)c(=O)n2C | 0.76 | -4 | 3.2
Cc1ccc(C)c(Cn2cnc3c(cnn3C(C)(C)C)c2=O)c1 | -0.028 | 5 | -2.6*
CCOC(=O)c1c(C)nc2sc(C(=O)Nc3ccc(OC)cc3)c(N)c2c1-c1ccc(OC)cc1 | -0.67 | -5 | x
COc1ccc(C2=NOC(C(=O)NCc3cccs3)C2)cc1 (centres undefined) | -0.84 | 2 | x
CCS(=O)(=O)Nc1c(C)n(C)n(-c2ccccc2)c1=O | -0.42 | -4 | x
Clc1ccc(-n2nnnc2Sc2ncnc3sccc23)cc1 | -1.1 | 5 | -2.9*
O=C(O)CCC(=O)c1ccc2c(c1)OCCO2 | -0.22 | -1 | -0.07
Cc1ccc(S(=O)(=O)Cc2ccc(C(=O)NCc3cccs3)o2)cc1 | 1.8 | 10 | x
COc1cc(/C=C\C(=O)NCc2ccc3c(c2)cc(C)n3C)cc(OC)c1OC | -1.2 | x | x
Cc1nc(C(=O)NC2CCCCC2)sc1C1(C)CC(c2cccnc2)=NO1 (centres undefined) | 0.36 | x | x
CCOC(=O)N1CCC(N2C(=O)c3ccccc3C2Nc2cc(C(=O)OC)cc(C(=O)OC)c2)CC1 (centres undefined) | 1.1 | -7 | 2.3
CC(C)c1ccccc1NC(=O)c1cccc(NC(=O)c2ccccc2)c1 | -0.034 | -3 | x
COc1ccc(C(C(=O)NC(C)(C)C)N(Cc2cccs2)C(=O)CCC(=O)Nc2cc(C)on2)cc1 (centres undefined) | 3* | -1 | x
CCOC(=O)CNC(=O)CSc1ncnc2c1cnn2-c1ccc(OC)cc1 | 0.19 | 4 | -2.8*
Cc1cccc(Oc2ncnc3oc(-c4ccccc4)cc23)c1C | -0.35 | 1 | x
CC(C)n1c(-c2ccc(N(C)C)cc2)nc2ccccc21 | 0.49 | 1 | -4.6*
Fc1ccc(Cn2nnc(-c3ccc(CN4CCOCC4)cc3)n2)cc1 | -8* | 0 | 0.03
Cc1cc(C(=O)O)cc(S(=O)(=O)N2CCOCC2)c1C | 0.2 | -2 | -0.6
SMILES | hDAT+cocaine | EphB4 ephrin blk | D1 allo mod
Cc1cccc(NC(=O)c2cc(Cl)nc3ccccc23)c1 | x | 0 | x
c1ccc2c(c1)ncn2-c1ncnc2sc3c(c12)CCCC3 | 0.29 | 0 | x
COC(=O)c1ccc(OC)c(CSc2nnc(COc3cccc(C)c3)o2)c1 | -0.76 | x | 0.13
Cc1ccc2[nH]c(=O)c(CN(Cc3nnnn3Cc3ccccc3)C3CCCC3)cc2c1 | -0.083 | -6 | 0.028
CCC/C=C1/CCCOC(C(=O)NCc2ccccc2)(C(F)(F)F)C1 (centres undefined) | -0.56 | x | x
CC1CCN(C(=O)CCc2ccc(S(=O)(=O)NC(C)C)cc2)CC1 | 0.11 | 5 | x
CN1CCN(C(=O)c2cc3c(C(F)(F)F)nn(C)c3s2)CC1 | -0.36 | 4 | x
CCn1c(SCc2nc3ccccc3s2)nnc1-c1cccs1 | 1.3 | 3 | 0.075
COc1ccc(Cn2nnnc2C(c2cccs2)N2CCN(c3ccccc3)CC2)cc1 (centres undefined) | -0.39 | -6 | -0.38
Cc1onc(-c2ccccc2)c1C(=O)OCC(=O)Nc1ccc2c(c1)OCO2 | -0.71 | 0 | -1.2
CCOC(=O)c1c(C)[nH]c(C(=O)CSc2ccccc2)c1C | -1.9 | x | -2.9*
CCCCNC(=O)c1onc(CSc2ccc(Cl)cc2)c1C(=O)O | -1.9 | 1 | x
CC(C)c1ccc(NC(=O)c2cccnc2)cc1 | -0.65 | 6 | x
C1=CC2CC1CC2CN1CCN(c2ccccc2)CC1 (centres undefined) | -1.3 | x | -4.6*
Cc1ccc(-c2nnc(Nc3ccccc3)o2)cc1 | -2.2 | -6 | -4.2*
Cc1ccc(C2=NC(C)(C)N=C2SCC(=O)Nc2ccc(Cl)cc2)cc1 | -7.4* | 0 | x
Cc1ccc(S(=O)(=O)N2CCC(=O)N(CCOC(=O)Nc3ccc(F)cc3)CC2)cc1 | -0.17 | x | x
Cc1ccc(/C(=N\O)c2oc3c(C)c4oc(=O)cc(C)c4cc3c2C)cc1 | x | -4 | x
